# According to PubChem BioAssay (Tox21):
# Inconclusive results are not listed. Where a call stands in place of a potency, no number is given. Activity calls are given as the source filed them. Calls follow the shape of the dose curve; as a rule, active = well fitted inhibition curve with a large enough effect in the repeat runs; inconclusive = weak or mixed curves; inactive = no such curve, though single readings can be large or run the other way.
# Biological target: Aromatase (Homo sapiens) (UniProt P11511)
# Sequence (P11511 whole entry, looked up): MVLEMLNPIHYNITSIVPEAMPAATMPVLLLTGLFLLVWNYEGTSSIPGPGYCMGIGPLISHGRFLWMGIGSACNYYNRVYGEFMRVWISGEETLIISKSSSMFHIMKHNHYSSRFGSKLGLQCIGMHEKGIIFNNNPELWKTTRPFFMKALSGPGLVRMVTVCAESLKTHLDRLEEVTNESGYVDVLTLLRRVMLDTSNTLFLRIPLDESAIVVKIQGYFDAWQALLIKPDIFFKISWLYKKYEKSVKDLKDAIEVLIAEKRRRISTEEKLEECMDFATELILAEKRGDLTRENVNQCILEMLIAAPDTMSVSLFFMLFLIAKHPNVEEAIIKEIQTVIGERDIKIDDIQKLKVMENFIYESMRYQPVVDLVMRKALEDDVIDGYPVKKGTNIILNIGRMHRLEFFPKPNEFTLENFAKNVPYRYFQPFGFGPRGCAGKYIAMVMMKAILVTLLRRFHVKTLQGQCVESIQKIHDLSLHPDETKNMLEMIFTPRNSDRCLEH
# Experiment: qHTS assay to identify aromatase inhibitors (AID 743083); also: nearly all actives have a fitted effect of over 55% in size
# Settings: MCF-7 aro ERE, testosterone-driven ERE luciferase, 24 h; series mostly up to 70.3 µM
# Potency is read from the fitted curve at half-maximal effect.
row,SMILES,Potency
1,CC(=O)c1ccc[nH]1,inactive
2,CCO[Si](C)(CCCOCC1CO1)OCC (stereo not given),inactive
3,COc1ccc(C2C(=O)c3ccccc3C2=O)cc1,inactive
4,O=C(O)c1cc(Cl)cc(Cl)c1O,inactive
5,CCOC(=O)C(C)O (stereo not given),inactive
6,COc1ccc(-c2cc(=S)ss2)cc1,inactive
7,O=C(c1ccccc1)c1ccc(O)cc1,inactive
8,O=C(Oc1ccccc1)c1ccc2ccccc2c1O,inactive
9,CC12CC3CC(C)(C1)CC(N)(C3)C2,inactive
10,NC(=O)c1ccccc1[N+](=O)[O-],inactive
11,CCCCCCCCCCCCCC(=O)OCC(O)CO (stereo not given),inactive
12,Cc1ccc(NC(=O)N(C)C)cc1NC(=O)N(C)C,inactive
13,CNS(=O)(=O)c1cc(C(=O)N2CCC(CCN3C4CCC3CC(n3c(C)nc5ccccc53)C4)(c3cccc(F)c3)CC2)c(Cl)cc1F (stereo not given),68.6 µM (active)
14,CO[C@@H]1[C@@H](OC)[C@H](C)[C@@](O)(CC(=O)O)O[C@H]1[C@H](C)[C@H]1O[C@@]2(CC[C@@](C)([C@H]3CC[C@@](C)([C@@H]4O[C@@H]([C@H]5O[C@](C)(O)[C@H](C)C[C@@H]5C)C[C@@H]4OC4C[C@H](OC)[C@@H](OC)[C@H](C)O4)O3)O2)C[C@H](O)[C@H]1C (stereo not given in full),inactive
15,O=S(=O)(Cl)c1c(Cl)cccc1Cl,inactive
16,CCOC(=O)c1c(N)sc2c1CCN(Cc1ccccc1)C2,inactive
17,COc1ccc(-n2nc(C(F)F)cc2-c2ccc(S(C)=O)cc2)cc1 (stereo not given),inactive
18,CCOC(=O)c1ccc(NC(=O)CN2CCCCC2)cc1,inactive

row,SMILES,Potency
1,CC1=CC[C@@H]2C[C@H]1C2(C)C,inactive
2,O=[N+]([O-])C1(Br)COCOC1,30.6 µM (active)
3,CC(=O)OC(C)C[N+](C)(C)C (stereo not given),inactive
4,FC(F)(F)C(F)(F)C(F)(F)C(F)(F)CCI,inactive
5,CCN(Cc1cccc(S(=O)(=O)O)c1)c1ccc(C(=C2C=CC(=[N+](CC)Cc3cccc(S(=O)(=O)O)c3)C=C2)c2ccc(O)cc2S(=O)(=O)[O-])cc1,18.6 µM (active)
6,CC(C)(C(=O)c1cccnc1)c1cccnc1,inactive
7,COc1cc(OC)c2ccc(=O)oc2c1,inactive
8,CC(C)C(O)C(C)(C)CO (stereo not given),inactive
9,COc1ccc(C(=O)NCc2ccc(OCCN(C)C)cc2)cc1OC,inactive
10,Cc1cc(CCC(=O)OCCOCCOCCOC(=O)CCc2cc(C)c(O)c(C(C)(C)C)c2)cc(C(C)(C)C)c1O,inactive
11,CC(CO)(CO)C(=O)O,inactive
12,CC(C)OC(=O)c1ccccc1C(=O)OC(C)C,inactive
13,COC(=O)C1=C(C)NC(C)=C(C(=O)OC(C)(C)CN(C)CCC(c2ccccc2)c2ccccc2)C1c1cccc([N+](=O)[O-])c1 (stereo not given),18.8 µM (active)
14,CC1C(C)(C)C2=C(C(=O)CCC2)C1(C)C (stereo not given),inactive
15,CCCCCCCCCCCCCOS(=O)(=O)O,inactive
16,COc1cc(NC(C)CCCN)c2ncccc2c1 (stereo not given),inactive
17,CCN(CC)CCOc1ccccc1C(=O)CCc1ccccc1,inactive
